Sampled rows, rich in hits. Any-hit rate of the full collection: about 31%.
CYP2C9 activ = activators of human CYP2C9 | activation factor at 5 µM | AID 1024 | P11712 | 1.4% of 96,000 active | recombinant CYP2C9, luciferin-H conversion, luminescence; stronger effect = higher value; factor 1 = untreated enzyme, 0 = blocked;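 active = activation factor of 2 or more for CYP2C9 at a 5 µM dose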
PLAP activator = activates human placental alkaline phosphatase; purified PLAP enzyme, luminescent substrate read-out; stronger effect = higher value; activation fold at 20 µM; 1.2% of 96,000 active; AID 696; in the data active = activation fold above about 2
CYP2C9 inh = blocks human cytochrome P450 2C9. CYP2C9 Supersomes, luciferin-H conversion, luminescence. AID 777. 20% of 96,000 active. inhibition, % at 5 µM. P11712;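 active = blocking of liver enzyme CYP2C9 beyond about 50% at 5 µM, limit read from the data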
CYP2C19 act = increases human CYP2C19 enzyme activity | 96,000 tested, under 10 active | P33261 | recombinant CYP2C19, luciferin-H EGE luminescence; stronger effect = higher value; 0 = fully inhibited enzyme, 1 = untreated enzyme | activation factor at 5 µM;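 active = activation factor of at least 2 at 5 µM in the primary screen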
Target sequence (P33261 whole entry, looked up): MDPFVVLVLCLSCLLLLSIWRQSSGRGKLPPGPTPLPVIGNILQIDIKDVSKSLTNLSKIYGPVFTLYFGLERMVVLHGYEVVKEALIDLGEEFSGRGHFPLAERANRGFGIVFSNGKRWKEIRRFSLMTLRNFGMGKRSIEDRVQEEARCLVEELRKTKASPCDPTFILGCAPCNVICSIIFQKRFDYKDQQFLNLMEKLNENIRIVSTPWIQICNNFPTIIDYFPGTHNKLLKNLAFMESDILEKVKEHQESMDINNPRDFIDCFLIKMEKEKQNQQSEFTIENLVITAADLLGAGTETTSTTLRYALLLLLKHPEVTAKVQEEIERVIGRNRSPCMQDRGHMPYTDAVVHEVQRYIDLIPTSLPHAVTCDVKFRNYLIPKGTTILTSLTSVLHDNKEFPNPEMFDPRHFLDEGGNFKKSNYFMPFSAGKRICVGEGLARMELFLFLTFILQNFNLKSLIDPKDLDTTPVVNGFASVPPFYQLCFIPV
CYP2C19 inh = blocks human cytochrome P450 2C19; inhibition, % at 5 µM; 21% of 96,000 active; AID 778; CYP2C19 Supersomes, luciferin-H EGE luminescence, 30 min; P33261;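 active = CYP2C19 inhibition above a set limit at 5 µM in the primary screen, cut at about 50% in these data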
Large screens that a line does not name were inactive.

CC(=O)C1=C(C)NC(SCC(=O)c2ccc(Cl)c(Cl)c2)=C(C#N)C1c1ccco1 (configuration not stated)	CYP2C9 inh 93, CYP2C19 inh 77
CCC(CC)C(=O)Nc1ccc(Cl)c(Cl)c1	CYP2C19 inh 67
Fc1ccc(C(c2nnnn2Cc2cccs2)N2CCN(C3CCCC3)CC2)cc1 (configuration not stated)	CYP2C19 inh 80
Cc1ccc(NC2=Nc3ccccc3CS2)cc1	CYP2C19 inh 51
CCn1c(N2CCC(Cc3ccccc3)CC2)nc2c1c(=O)[nH]c(=O)n2C	CYP2C9 inh 53.7, CYP2C19 inh 77.4
COc1ccc(NS(=O)(=O)c2cc(OC)ccc2NC(=O)c2cc(C)oc2C)cc1	CYP2C19 inh 91.3
Cc1ccc(NC(=O)c2cc(-c3ccco3)on2)cc1C	none
CCOC(=O)c1cccc(NS(=O)(=O)c2cnc[nH]2)c1	CYP2C9 inh 74
O=C(O)Cn1nc(-c2ccccc2)oc1=O	none
O=C(O)COc1ccc(-c2nnn(Cc3ccccc3F)n2)cc1	none
O=C(COc1ccc(Br)cc1Br)NC(=S)N1CCCc2ccccc21	CYP2C9 inh 77
O=C(COc1ccccc1Cl)Nc1ccc2c(c1)OCCO2	none
O=C(CSc1ncccn1)Nn1cnnc1	none
CC(CC(=O)NCc1ccccc1)C1CCCO1 (configuration not stated)	CYP2C9 inh 60
Cc1ccc(NC(=O)c2cc(-c3cccc(O)c3)on2)cc1C	CYP2C9 activ 2.9
CCn1nc(C(=O)OC2CCOC2=O)c2ccccc2c1=O (configuration not stated)	none
COc1ccc(NC(=O)c2cnc(C)cn2)cc1-n1cnnn1	none
COC(=O)C1=C(C)OC(N)=C(C#N)C1c1cccnc1 (configuration not stated)	none
CCN(C(=O)CN1CCN(c2ccc(O)cc2)CC1)c1c(N)n(Cc2ccccc2)c(=O)[nH]c1=O	none
Cc1ccc(NCc2nnc(SCC(=O)Nc3ccccc3)n2CC2CCCO2)c(C)c1 (configuration not stated)	CYP2C19 inh 52.3
Cc1ccc(NC(=O)CS(=O)CC(=O)NCCCN(C)c2ccccc2)cc1 (configuration not stated)	CYP2C9 inh 84, CYP2C19 inh 60
CCOC(=O)CN(C(=O)CSc1nnc(-c2ccc(OC)c(OC)c2)o1)c1ccccc1	none
Cc1ncsc1CCSc1n[nH]c(=O)n1-c1ccccc1	none
CCOC(=O)C1=C(c2ccccc2)OC(N)=C(C#N)C1c1ccco1 (configuration not stated)	none
CC(C)(C)C(=O)NCCn1ccc2ccccc21	CYP2C19 inh 97
COc1cc(C(Nc2ccccn2)c2ccc3ccc(C)nc3c2O)cc(OC)c1O (configuration not stated)	PLAP activator 2
CCOC(=O)c1cccc(S(=O)(=O)N(CCO)Cc2cc3cc(OC)c(OC)cc3[nH]c2=O)c1	none
CCCCSc1nc(C)cc(SCC(=O)N/N=C/c2cccc(OC)c2O)n1	CYP2C9 inh 64.3
CCOC(=O)C1(CCC(C)C)CC(CSc2nc3ccccc3[nH]2)OC1=O (configuration not stated)	CYP2C9 inh 57.5
CCCN(CCC)C(=S)NC(=O)c1ccc(-c2ccccc2)cc1	none
CC1(C)CC(=O)C2=C(C1)OC1=C(C(=O)CC(C)(C)C1)C2c1ccccc1	none
COC(=O)c1c(C)oc2ccc(NS(=O)(=O)c3cccs3)cc12	CYP2C9 inh 92, CYP2C19 inh 97
CC1=CC2=C(OC1N(C)C)c1cccc3cccc(c13)C2=O (configuration not stated)	none
Cc1cc(C(=O)N2CCN(c3ccccc3)CC2)no1	none
Cc1ccc(C(=O)CSc2nnc(CNc3nc(-c4ccccc4)cs3)n2C)cc1	none
Cc1ccc(O)c(-c2cc(C(F)(F)C(F)F)nc(-c3ccccc3)n2)c1	none
COc1ccccc1N1CSC2=C(C#N)C(c3ccc(SC)cc3)CC(=O)N2C1 (configuration not stated)	CYP2C9 inh 88
